Measured values published in PubChem BioAssay (NCI).
This is part of a sample that, as a whole, favours compounds with a hit. Of some 83,000 tested, about 20% had one in any assay.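 Cell lines were cultured in 96-well plates, exposed to a single compound concentration, and assessed for percent growth 48 hours later.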 A number with no mark means an inactive call. Calls of active or inactive are those of the source. The calls were made as follows: active = growth percent below 10; inactive = the rest.

What was measured:
Assay in all cases: NCI-60 one-dose screen, 48 h (100 = growth as untreated, 0 = no growth, -100 = all killed)
Conditions in all cases: 10 µM unless noted
HCT-15 colon = tested on: HCT-15 colon
HT29 colon = tested on: HT29 colon
SNB-75 CNS = tested on: SNB-75 CNS
SNB-19 CNS = tested on: SNB-19 CNS
U251 CNS = tested on: U251 CNS
PC-3 prostate = tested on: PC-3 prostate
SK-MEL-5 melanoma = tested on: SK-MEL-5 melanoma
UACC-62 melanoma = tested on: UACC-62 melanoma
LOX IMVI melanoma = tested on: LOX IMVI melanoma
SK-MEL-28 melanoma = tested on: SK-MEL-28 melanoma

Structure (SMILES)	growth (HCT-15 colon)	growth (HT29 colon)	growth (SNB-75 CNS)	growth (SNB-19 CNS) [%]	growth (U251 CNS)	growth (PC-3 prostate) [%]	growth (SK-MEL-5 melanoma)	growth (UACC-62 melanoma)	growth (LOX IMVI melanoma)	growth (SK-MEL-28 melanoma)
O=C(/C=C/c1cccc(Oc2ccccc2)c1)c1ccc(Nc2nc(Nc3ccc(F)cc3)nc(Nc3ccc(Cl)cc3)n2)cc1	109%	101%	92.5%	108	101%	94	96.4%	105%	108%	112%
Nc1[nH]nc2nc(-c3ccccc3)n3c4ccccc4nc3c12	101%	104%	87.7%	106	102%	95.2	92.8%	88.7%	99.7%	117%
N#Cc1c(-c2ccccc2)cc(-c2ccccc2)n(CCCCC(=O)NO)c1=O	13.8%	19.1%	-8.42% (active)	43.3	29.1%	32.9	-53% (active)	2.89% (active)	-54.9% (active)	17.6%
CCN(CC)C(=O)C1=C(C)NC(=O)NC1c1ccc2c(c1)OCO2 (stereo not given)	105%	107%	93.3%	96.2	102%	98.5	101%	102%	95.6%	115%
CC(C)(C)c1ccc(C(=O)N/N=C/c2ccc(O)cc2O)cc1	14.1%	26.4%	37.6%	28.4	19.6%	34.9	-46.1% (active)	4.25% (active)	2.62% (active)	27.8%
Nc1ncnc2c1N=C(c1ccc(F)cc1)CC(c1cccc(Nc3ccnc4cc(Cl)ccc34)c1)N2 (stereo not given)	48.4%	62.8%	72.7%	82	66.2%	66.3	72%	89.5%	68.2%	95.3%
O=C(c1cccc(N2CCOCC2)n1)c1c[nH]c2ccccc12	95.7%	105%	82%	99.4	91.7%	83.5	93.8%	82.8%	93%	98.6%
Cc1cc(Cl)nc(N2CCN(CCNc3ccnc4cc(Cl)ccc34)CC2)n1	22.4%	10.5%	87.5%	79.9	55.3%	43.1	-45.2% (active)	29.7%	-14.6% (active)	47.7%
CCSc1ccnc(N)n1	102%	113%	95.2%	103	105%	96	107%	99%	99.9%	114%
C=C[C@@]1(C)CC(=O)[C@@H](C(C)(C)c2cn(C)c3ccc(Br)cc23)C[C@@H]1O[Si](C)(C)C(C)(C)C	102%	103%	102%	98.9	97.4%	84.1	104%	93.7%	90.4%	100%
COc1cc(N2C(=O)[C@H](Cl)C2c2ccc(SC)cc2)cc(OC)c1OC (stereo not given in full)	4.62% (active)	1.22% (active)	73.9%	30.5	7.72% (active)	22.1	-34.3% (active)	29.5%	20.3%	65.7%
CC1=C2[C@@H](CC1)[C@]1(C)O[C@@](C3CCNCC3)(C[C@H]1OC(=O)CO)[C@H]2OC(=O)/C=C/c1ccccc1	93.4%	43.2%	68.9%	90.6	44.3%	66.6	94.8%	93.3%	87.1%	94.1%
COC1C(O)CC(OC2CC(OC3CC(O[C@@H]4C(=O)c5c(cc6cc(OC7CC(OC8CC(O)C(O)C(C)O8)C(O)C(C)O7)c(C)c(O)c6c5O)CC4[C@H](OC)[C@@H](O)C(C)=O)OC(C)C3O)OC(C)C2O)OC1C (stereo not given in full)	28%	-16.9% (active)	-17.6% (active)	16.4	7.11% (active)	16.9	-65.2% (active)	-20.9% (active)	-25.2% (active)	-13.9% (active)
O=C(/C=C/C12c3ccccc3C(c3ccccc31)C1C(=O)NC(=O)C12)c1ccco1 (stereo not given)	21.7%	13.1%	-2.52% (active)	30.9	15.9%	31.9	46%	30.8%	16.1%	44.3%
